“And” between values parts separate entries of the source, which are not always exact repeats. Equal values may be shown once. The campaign covered roughly 16,000 compounds. About 2,600 (16%) were called active. Inconclusive results (about 20%) are left out. Calls come from the whole dose curve; as a rule, active = well fitted curve in the direction sought with a large enough effect; inconclusive = small, poorly fitted or top-dose-only effect, or effect the other way; inactive = no such curve, though single readings can be large or run the other way. A selection follows.
These compounds were tested against Cytochrome P450 2D6 (Homo sapiens) (UniProt P10635) (assay: Cytochrome panel assay with activity outcomes). Conditions: recombinant CYP, pro-luciferin dealkylation, luminescence, p450-cyp2d6; series mostly up to 57.1 µM; activity, negative = inhibition: at the top concentration.
Description: The P450 gene superfamily is involved in the metabolism and clearance of xenobiotics. This assay used various human CYP P450 isozymes to measure the dealkylation of various pro-luciferin substrates to luciferin. The luciferin is then measured by luminescence after the addition of a luciferase detection reagent. Pro-luciferin substrate concentration in the assay was equal to its KM for its CYP P450 isozyme. Inhibitors and some substrates limit the production of luciferin, and decrease measured luminescence.
NCGC Assay Protocol Summary:
1, Reagent, 2 uL, Isozyme and Pro-Luciferin
2, Library compounds, 23 nl, 40 uM to 0.24 nM dilution series
3, Controls, 23 nl, Isozyme specific inhibitor
4, Reagent, 2 uL, NADPH regeneration solution
5, Incubation time, 60 min, Isozyme specific temperature
6, Reagent, 4ul, Detection reagent
7, Incubation time, 20 min, Isozyme specific temperature
8, Detection, 1 sec, ViewLux luminescent read
The luciferase-based P450-GloTM Screening Systems were obtained from Promega (Madison, WI) for CYP 1A2 (V9770), CYP 2C9 (V9790), CYP2 C19 (V9880), CYP 2D6 (V9890), and CYP 3A4 Luciferin-PPXE (V9910) and were adapted for 1,536-well microplates and an automated protocol. The control compounds furafylline for 1A2 (F124), sulfaphenazole for CYP 2C9 (S0758), ketoconazole for CYP 2C19 (K1003), quinidine for 2D6 (Q3625), and ketoconazole for 3A4 (K1003) were purchased from Sigma Aldrich (St. Louis, MO). Recombinant P450 enzymes were obtained from baculovirus constructs expressed in insect cells (BD/Gentest).
Medium-binding white solid Kalypsys plates used. Mixtures kept on ice. 1A2: 10 nM 1A2, 100 uM Luc-ME, 100 mM KPO4; 2C9: 10 nM 2C9, 100 uM Luc-H, 25 mM KPO4; 2C19: 5 nM 2C19, 10 uM Luc-H EGE, 50 mM KPO4; 2D6: 5 nM 2D6, 30 uM Luc-ME EGE, 100 mM KPO4; 3A4: 10 nM, 25 uM Luc-PPXE. All amounts are reflected in their final concentration, working concentration is 2x.
NADPH regeneration solution: 1.3 mM NADP+, 3.3 mM glucose-6-phosphate, 3.3 mM MgCl2, 0.4 U/mL glucose-6-phosphate dehydrogenase for all isozymes, 200 mM KPO4 for 3A4. Mixture prepared at RT but kept on ice during automated run.
RT incubation in auxilliary plate hotel for 1A2, 2D6, and 3A4; 37C for 2C9 and 2C19.
Keywords: P450, CYP1A2, CYP2C19, CYP2C9, CYP2D6, CYP3A4, Luciferase, MLSMR, MLSCN, NIH Roadmap, qHTS, NCGC
% is set by controls: 0 for no effect and ±100 for the full control effect.

Cytochrome P450 2D6 (Homo sapiens), sequence (P10635 whole entry, looked up): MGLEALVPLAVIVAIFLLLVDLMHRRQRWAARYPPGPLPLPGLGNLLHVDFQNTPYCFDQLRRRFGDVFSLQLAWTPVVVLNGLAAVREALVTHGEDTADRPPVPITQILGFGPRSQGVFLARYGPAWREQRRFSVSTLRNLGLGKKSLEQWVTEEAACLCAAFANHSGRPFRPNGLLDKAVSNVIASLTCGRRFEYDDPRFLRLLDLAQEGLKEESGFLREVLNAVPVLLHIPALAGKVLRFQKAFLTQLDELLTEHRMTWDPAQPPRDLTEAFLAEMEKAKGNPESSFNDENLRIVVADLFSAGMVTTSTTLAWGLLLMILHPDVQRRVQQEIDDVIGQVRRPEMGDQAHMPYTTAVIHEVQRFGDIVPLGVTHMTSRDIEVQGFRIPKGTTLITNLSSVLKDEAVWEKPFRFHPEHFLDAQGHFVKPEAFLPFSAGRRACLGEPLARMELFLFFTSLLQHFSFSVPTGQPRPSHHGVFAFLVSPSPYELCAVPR

activity, negative = inhibition, inactive:
O=C(CCCn1c(=S)[nH]c2ccc(Br)cc2c1=O)NCC1CCCO1 (stereo unspecified) -8.4%
CC(C)=C1C(=O)NN(c2ccc(F)c(Cl)c2)C1=O 14.5%
CNC(=S)Nc1ccc(Nc2ccccc2)cc1 -29.5%
Cc1csc(NC(=O)CCNS(=O)(=O)c2ccc3c(c2)c(=O)n(C)c(=O)n3C)n1 -6.75%
CCC(=S)/C=C1\Sc2ccc3ccccc3c2N1CCCS(=O)(=O)O 17.6%
CCN(CC)c1ccc(NC(=O)CN2CCN(c3ccccc3F)CC2)cc1 -23.1%
CCN1CCN(c2nc(-c3ccccn3)nc3ccccc23)CC1 -25.3%
CO[C@H]1COC(=O)C/C=C\[C@H](C)COC(=O)[C@@H](C)NC(=O)C/C=C\[C@@H]1C 10.1% [at 11.4 µM]
CCC(=O)N1CCN(C(=O)c2ccccc2)CC1 2.19%
COc1ccc(NC(=O)N2CCCC3(CCN(C(=O)c4cccn4C)CC3)C2)cc1 3.7%
O=C(Nc1cccc(F)c1)N1CCCC2(CCNCC2)C1 -13.8%
Cc1noc(C)c1C(=O)N1CCC[C@@]2(CCN(c3ccccc3)C2)C1 -15%
COC(=O)[C@H]1C[C@@H]1[C@H](NC(=O)c1cc(C)on1)c1ccccc1 -6.31%
Cc1nc(/N=C(\N)Nc2ccccc2)nc2ccccc12 -12.1%
COCCn1c(=O)c(-c2ccc(F)cc2)nc2cncnc21 -3.99%
Clc1ccc(-c2csc(N3CCC(c4ccccc4)C3)n2)cc1 (stereo unspecified) -15.1%
CCn1c2ccccc2c2cc(N=C3SC(CC(=O)Nc4ccccc4OC)C(=O)N3C)ccc21 (stereo unspecified) -2.34%
CCN1C(=O)C(O)(C2COC(C)(C)CC2=O)c2ccccc21 (stereo unspecified) -0.608%
C/C(=N\NC(=O)c1cccc(Br)c1)c1ccc(Br)cc1 31.9%
O=C(O)/C=C\C=C/c1ccc2c(c1)OCO2 -10.2% [at 11.4 µM]
Cc1cccc(C)c1NC(=O)[C@H](C)N -0.835% [at 25.6 µM]
C[C@H]1CC[C@H]2C(=O)N3[C@H](c4ccc(Br)cc4)[C@@H](C)CC[C@H]3C(=O)N2[C@@H]1c1ccc(Br)cc1 -7.03% [at 11.4 µM]
CN(C)C(=O)c1ccc(-c2nc(Nc3ccncc3)c3ccccc3n2)cc1 -6.54%
COC(=O)C/C=C\[C@@H](C)[C@@H](/C=N\OC[C@@H]1O[C@H](c2ccccc2)C=C[C@@H]1Oc1ccc(OC)cc1)NS(=O)(=O)c1ccc(C)cc1 -14% [at 11.4 µM]
O=C(O)c1cc(C(=O)C(=O)c2cc(C(=O)O)c(O)c3ccccc23)c2ccccc2c1O -0.777% [at 11.4 µM]
O=c1ccc(Oc2nc(N3CCOCC3)nc(N3CCOCC3)n2)n[nH]1 14.7%
CCOC(=O)Cn1nnc2c(sc3nc4c(c(-c5ccc(Cl)cc5)c32)CCC4)c1=O -12.5%
S=C(Nc1ccccc1)Nc1ccc(OCc2ccccc2)cc1 -25.1%
Cc1ccc(Cn2nc(C)c(NC(=O)c3cc(-c4ccco4)on3)c2C)cc1 -3.05%
O=C(O)[C@@H]1[C@@H](C(=O)NCc2cccnc2)[C@@H]2C=C[C@@H]1O2 20.9% [at 11.4 µM]
CO[C@]1(NC(=O)Cc2cccs2)C(=O)N2C(C(=O)O)=C(COC(N)=O)CS[C@H]21 0.942% [at 25.6 µM]
COCCNC(=O)c1ccc2c(c1)nc(C)n2-c1cc(OC)c(OC)c(OC)c1 -6.19%
CC(=O)c1cnc2cc(C)nn2c1C -4.17%
COC(=O)c1ccc(N2CCN(c3ccccc3)CC2)c(NC(=O)C2CC2)c1 10.2%
N[C@]1(C(=O)O)CCc2cc(P(=O)(O)O)ccc21 12.2%
COc1ccccc1Cn1c(=S)[nH]c2cc(C(=O)N3CCN(C)CC3)ccc2c1=O 2.19%
CC(C)OC(=O)C(CC(=O)O)N1CCOCC1 (stereo unspecified) 5.53%
O=C(Nc1ccc(-c2cn3ccccc3n2)cc1)c1cc(Br)ccc1O -3.93% [at 11.4 µM]
Cc1cc(=O)[nH]c2c1c(C)nn2C1CCOC(C)(C)C1 (stereo unspecified) -7.73%

AC50, inactive:
COC(=O)Nc1ccc2[nH]cc(CCNC(C)=O)c2c1

AC50, active:
NC(=S)Nc1cc2ccccc2c2ccccc12 28.2 µM
COc1ccccc1CN1CC2(CCN(C(=O)c3ccncc3)CC2)C1 0.794 µM
CCCCCCCC/C=C\CCCCCCCC(=O)N[C@@H](CO)Cc1ccc(O)cc1 0.126 µM
CN(C)C(=O)c1ccc(-c2cncnc2NCCc2cnc[nH]2)cc1 0.794 µM
O=C(CSCc1ccc(Cl)cc1)Nc1ccc2c(c1)OCCO2 3.98 µM
C=CCN1CCc2c(cc(O)c(O)c2Cl)[C@H](c2ccccc2)C1 25.1 µM
Cc1c(OCC(F)(F)F)ccnc1CSc1nc2ccccc2[nH]1 0.398 µM
N#Cc1c(-n2ccnc2)cccc1-n1ccnc1 6.31 µM
Cc1cc(C)n(CCCNCC(O)c2ccccc2)n1 (stereo unspecified) 7.08 µM
Cc1cc(C(C)(C)C)c(O)c(C)c1CC1=NCCN1 12.6 µM and 3.98 µM and 39.8 nM
CCN(Cc1cc(Cl)cc(C)c1O)Cc1c(O)ccc2ccccc12 1.26 µM

Source: PubChem BioAssay AID1851 (National Center for Advancing Translational Sciences (NCATS), 2009)
